In PubChem BioAssay (Tox21):
Several values for one entry are separate records, joined by “and”; a condition that tells them apart may be missing. Equal entries are not always repeated. Results filed as inconclusive are left out. A structure can be active in one record and inactive in another. Activity calls are given as the source filed them. Unless noted, calls follow the shape of the dose curve; as a rule, active = well fitted curve in the direction sought with a large enough effect in the repeat runs; inconclusive = weak or mixed curves; inactive = no such curve, though single readings can be large; an effect the other way counts as inactive or inconclusive.

Key:
[1] = qHTS assay to identify small molecule agonists of the hypoxia (HIF-1) signaling pathway - cell viability counter screen (AID 1224844; calls by dose curve; also: nearly all actives have a fitted effect of over 50% in size)
Procedure, shortened: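 Multiplexed with the HRE beta-lactamase assay, this viability read used CellTiter-Glo luminescence (30 min, RT) on HRE-bla ME-180 cells treated 17 hrs with compounds in 0.5% dialyzed FBS medium.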

[2] = qHTS assay to identify small molecule agonists of H2AX - cell viability counter screen (AID 1224847; calls by dose curve; also: top concentration of the series differs between compounds; nearly all actives have a fitted effect of over 30% in size)
Procedure, shortened: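 Quantitative HTS viability measurement: CHO-K1 wild-type cells in serum (10% FBS) medium, short 3 hr drug exposure at 37C with 0.76% DMSO, CellTiter-Glo luminescent detection.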

[3] = qHTS RealTime-Glo MT Cell Viability Assay in HepG2 cells - 24 hour (AID 1224867); also: nearly all actives have a fitted effect of over 50% in size
Procedure, shortened: (§1)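 HepG2 cells (600/well) were dispensed with RealTime-Glo reagents, incubated 5 h at 37 °C, then treated with compounds in DMSO for up to 40 h. Nonlytic NanoLuc luminescence reflecting viable cells was read at each stated time point.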

[4] = qHTS RealTime-Glo MT Cell Viability Assay in HEK293 cells - 32 hour (AID 1224868); also: nearly all actives have a fitted effect of over 50% in size; also: potency is read from the fitted curve at half-maximal effect
Procedure, shortened: (§2)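 HEK293 cells seeded with NanoLuc/prosubstrate reagent, rested 5 h at 37 C, then dosed and kept at 37 C up to 40 h. Nonlytic real-time luminescence from viable cells read at 0, 8, 16, 24, 32 and 40 h.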

[5] = A CellTox Green Cytotoxicity Assay to monitor cytotoxicity in HEK293 cells - 0 hour (AID 1224869); also: nearly all actives have a fitted effect of over 50% in size
Procedure, shortened: (§3)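 Seeding of HEK293 cells together with cytotoxicity dye preceded a 5 h incubation at 37 C/5% CO2. Test compounds in DMSO were then added and fluorescence monitored across 40 h.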

[6] = qHTS RealTime-Glo MT Cell Viability Assay in HepG2 cells - 40 hour (AID 1224870); also: nearly all actives have a fitted effect of over 50% in size
Procedure, shortened: (§4)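 HepG2 cells (600/well) mixed with RealTime-Glo MT reagent, settled 5 h at 37 C/5% CO2 before compound addition. Nonlytic NanoLuc luminescence from viable-cell prosubstrate reduction read repeatedly during 40 h treatment at 37 C.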

[7] = A CellTox Green Cytotoxicity Assay to monitor cytotoxicity in HEK293 cells - 40 hour (AID 1224871); also: nearly all actives have a fitted effect of over 45% in size; also: potency is read from the fitted curve at half-maximal effect
Procedure, shortened: as §3

[8] = qHTS RealTime-Glo MT Cell Viability Assay in HepG2 cells - 8 hour (AID 1224873); also: nearly all actives have a fitted effect of over 55% in size
Procedure, shortened: as §4

[9] = qHTS RealTime-Glo MT Cell Viability Assay in HEK293 cells - 40 hour (AID 1224874); details: RealTime-Glo luminescence; max response: stronger effect = lower value; also: nearly all actives have a fitted effect of over 50% in size; also: potency is read from the fitted curve at half-maximal effect
Procedure, shortened: (§5)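 Tox21 screen in HEK293 using RealTime-Glo MT chemistry, with cells and reagent co-dispensed. Luminescence proportional to viable cell number was captured at intervals during 40 h compound exposure at 37 C.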

[10] = A CellTox Green Cytotoxicity Assay to monitor cytotoxicity in HEK293 cells - 24 hour (AID 1224875); also: nearly all actives have a fitted effect of over 45% in size
Procedure, shortened: as §3

[11] = A CellTox Green Cytotoxicity Assay to monitor cytotoxicity in HepG2 cells - 16 hour (AID 1224876); also: nearly all actives have a fitted effect of over 45% in size
Procedure, shortened: (§6)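 Nonlytic assay: viable cells exclude the dye, so fluorescence scales with cell death. HepG2 at 600 cells/well, compounds added after 5 h, signal read across 40 h.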

[12] = qHTS RealTime-Glo MT Cell Viability Assay in HepG2 cells - 32 hour (AID 1224877); also: nearly all actives have a fitted effect of over 55% in size
Procedure, shortened: as §1

[13] = A CellTox Green Cytotoxicity Assay to monitor cytotoxicity in HepG2 cells - 40 hour (AID 1224879); also: nearly all actives have a fitted effect of over 40% in size; also: potency is read from the fitted curve at half-maximal effect
Procedure, shortened: as §6

[14] = qHTS RealTime-Glo MT Cell Viability Assay in HEK293 cells - 0 hour (AID 1224880); also: top concentration of the series differs between compounds; nearly all actives have a fitted effect of over 45% in size
Procedure, shortened: as §5

[15] = qHTS assay to identify small molecule agonists of H2AX (AID 1224845; active = well fitted activation curve with a large enough effect in the signal ratio in the repeat runs, not every such curve was filed as active; the % refers to the signal ratio)
Procedure, shortened: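 Wild-type CHO-K1 cells, plated overnight, exposed 3hr at 37C to 15 concentrations (0.76% DMSO final). Lysed, then HTRF anti-pH2AX (S139) cryptate and anti-H2AX-d2 antibodies, 24 hr room temperature; 665/620 nm emission read.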

[16] = qHTS assay to identify small molecule antagonists of the estrogen related receptor (ERR) signaling pathway from Tox21 library (AID 1224848); also: nearly all actives have a fitted effect of over 50% in size; also: potency is read from the fitted curve at half-maximal effect
Procedure, shortened: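 ERR reporter cell line (from NTP) seeded 2,000 cells/well, rested 6 h at 37 C/5% CO2, then pin-dosed with compounds in DMSO. After 18 h at 37 C, ONE-Glo added; luminescence read after 30 min at room temperature.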

[17] = qHTS assay to identify small molecule agonists of the estrogen related receptor (ERR) signaling pathway from Tox21 library (AID 1224849; calls by dose curve; also: nearly all actives have a fitted effect of over 15% in size); details: ERR reporter cell line, ONE-Glo luciferase, 18 h
Procedure, shortened: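 Six hours post-seeding at 37 C/5% CO2, ERR cells receive DMSO-solubilised compounds; after 18 h at 37 C, ONE-Glo reagent is applied and luminescence recorded.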

[18] = qHTS RealTime-Glo MT Cell Viability Assay in HEK293 cells - 16 hour (AID 1224872); also: nearly all actives have a fitted effect of over 50% in size; also: potency is read from the fitted curve at half-maximal effect
Procedure, shortened: as §2

[19] = qHTS assay to identify small molecule agonists of the hypoxia (HIF-1) signaling pathway (AID 1224846; active = well fitted activation curve with a large enough effect in the signal ratio in the repeat runs, not every such curve was filed as active; the % refers to the signal ratio)
Procedure, shortened: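 Hypoxia-pathway activation was scored as increased beta-lactamase from an HRE-controlled reporter in ME-180 cells; plated at 2,000 cells per well with 0.5% dialyzed FBS, they were exposed 17 hrs to compounds and then given CCF4-AM.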

[20] = A CellTox Green Cytotoxicity Assay to monitor cytotoxicity in HepG2 cells - 24 hour (AID 1224878); also: nearly all actives have a fitted effect of over 45% in size
Procedure, shortened: as §6
% is scaled to controls: 0 for no effect and ±100 for the full control effect.

Nc1ccc(N=Nc2ccccc2)c(N)n1
inactive: Potency [1] | Potency [2] | outcome [3] | Potency [5] | outcome [6] | Potency [7] | outcome [8] | Potency [10] | Potency [11] | outcome [12] | Potency [14]
active: Potency [4] 43.9 µM and 24.5 µM | Potency [9] 24.7 µM and 24.5 µM | Potency [13] 34.9 µM and 17.4 µM and 26.8 µM

NC(=O)N/N=C/c1ccc([N+](=O)[O-])o1
inactive and 48.6 µM (active): Potency [16]
inactive: Potency [1] | Potency [15] | Potency [2] | activity change, positive = activation ([17]; at 42.5 µM (top of the series)) -13.7% | activity change, positive = activation ([17]; at 92.4 µM (top of the series)) -3.25% and -34% | outcome [3] | Potency [4] | Potency [5] | outcome [6] | Potency [7] | Potency [18] | outcome [8] | max response [9] -0.165% | Potency [10] | Potency [11] | outcome [12] | Potency [13] | Potency [14]

COC(=O)c1ccc(O)cc1
inactive: Potency [1] | Potency [15] | outcome [19] | Potency [2] | Potency [5] | Potency [7] | Potency [10] | Potency [11] | Potency [20] | Potency [13]

CO[C@H]1C=CO[C@@]2(C)Oc3c(C)c(O)c4c(O)c(c(/C=N/N5CCN(C)CC5)c(O)c4c3C2=O)NC(=O)/C(C)=C\C=C[C@H](C)[C@H](O)[C@@H](C)[C@@H](O)[C@@H](C)[C@H](OC(C)=O)[C@@H]1C
inactive: Potency [1] | Potency [2] | activity change, positive = activation ([17]; at 42.5 µM (top of the series)) -25.2% and -32.7% | activity change, positive = activation ([17]; at 92.4 µM (top of the series)) -53.6% | outcome [3] | Potency [5] | outcome [6] | Potency [7] | Potency [10] | Potency [11] | outcome [12] | Potency [13] | Potency [14]
active: Potency [16] 48.8 µM and 23.7 µM | Potency [4] 19.6 µM and 9.88 µM | Potency [18] 6.96 µM and 2.21 µM and 21.3 µM | Potency [9] 22 µM and 15.7 µM

CC(=O)c1ccc(S(=O)(=O)NC(=O)NC2CCCCC2)cc1
inactive: Potency [1] | Potency [15] | Potency [2] | outcome [3] | Potency [4] | Potency [5] | outcome [6] | Potency [7] | Potency [18] | outcome [8] | max response [9] 0.507% and 8.7% and 3.73% | Potency [10] | Potency [11] | outcome [12] | Potency [20] | Potency [13] | Potency [14]

O=c1c(-c2ccc(O)cc2)coc2cc(O)cc(O)c12
active: Potency [4] 24.5 µM | Potency [18] 21.9 µM | Potency [9] 19.2 µM and 19.5 µM
inactive: Potency [1] | outcome [19] | Potency [2] | outcome [3] | Potency [5] | outcome [6] | Potency [7] | outcome [8] | Potency [10] | Potency [11] | outcome [12] | Potency [13] | Potency [14]

CCOC(=O)C(C)(C)Oc1ccc(Cl)cc1
inactive: Potency [1] | Potency [15] | Potency [2] | Potency [16] | activity change, positive = activation ([17]; at 42.5 µM (top of the series)) 1.46% | activity change, positive = activation ([17]; at 92.4 µM (top of the series)) 1.63% and -0.349% | outcome [3] | Potency [4] | Potency [5] | outcome [6] | Potency [7] | Potency [18] | outcome [8] | max response [9] 0.886% and 6.32% and -3.11% | Potency [10] | Potency [11] | outcome [12] | Potency [20] | Potency [13] | Potency [14]

C1CNCCN1
inactive: Potency [1] | Potency [15] | outcome [19] | Potency [2] | outcome [3] | Potency [4] | Potency [5] | outcome [6] | Potency [7] | Potency [18] | outcome [8] | max response [9] 0.515% and 0.916% | Potency [10] | Potency [11] | outcome [12] | Potency [13] | Potency [14]

O=C1OC(c2ccc(O)cc2)(c2ccc(O)cc2)c2ccccc21
inactive: Potency [1] | Potency [15] | Potency [2] | outcome [3] | Potency [4] | Potency [5] | outcome [6] | Potency [7] | Potency [18] | outcome [8] | max response [9] -0.757% | Potency [10] | Potency [11] | outcome [12] | Potency [13] | Potency [14]

NC(=O)OCC(COC(N)=O)c1ccccc1
inactive: Potency [1] | Potency [15] | Potency [2] | outcome [3] | Potency [4] | Potency [5] | outcome [6] | Potency [7] | Potency [18] | outcome [8] | max response [9] 1.64% and -0.593% | Potency [10] | Potency [11] | outcome [12] | Potency [20] | Potency [13] | Potency [14]

C[C@]12CC[C@@H]3c4ccc(O)cc4CC[C@H]3[C@@H]1CCC2=O
49 µM (active) and inactive: Potency [7]
inactive: Potency [1] | Potency [15] | outcome [19] | Potency [2] | outcome [3] | Potency [5] | outcome [6] | Potency [18] | outcome [8] | Potency [10] | Potency [11] | outcome [12] | Potency [13] | Potency [14]

O=C(O)CCCCC1CCSS1 (configuration not stated)
inactive: Potency [1] | Potency [15] | Potency [2] | Potency [16] | activity change, positive = activation ([17]; at 42.5 µM (top of the series)) 4.75% | activity change, positive = activation ([17]; at 92.4 µM (top of the series)) -0.498% and 6.05% | outcome [3] | Potency [4] | Potency [5] | outcome [6] | Potency [7] | Potency [18] | outcome [8] | max response [9] 9.73% and 12.3% and 7.95% | Potency [10] | Potency [11] | outcome [12] | Potency [13] | Potency [14]
